# Article PMC7862700, “An all-to-all approach to the identification of sequence-specific readers for epigenetic DNA modifications on cytosine”
# How the values were obtained:
# Assay in all cases: DAPPL (digital affinity profiling via proximity ligation, sequencing); 10 mM Tris-HCl pH 7.5, 50 mM NaCl, 1 mM DTT, 4% glycerol, room temperature, 30 min; GST-TFs on glutathione beads, 16-mer random dsDNA library, 0.1% formaldehyde crosslink after washing; high values mean tight binding
# [1] = target: T1, FEV (Homo sapiens, UniProt Q99581 1-238); details: protein: recombinant; tags: N-terminal GST; dsDNA, one strand shown
# T1 sequence: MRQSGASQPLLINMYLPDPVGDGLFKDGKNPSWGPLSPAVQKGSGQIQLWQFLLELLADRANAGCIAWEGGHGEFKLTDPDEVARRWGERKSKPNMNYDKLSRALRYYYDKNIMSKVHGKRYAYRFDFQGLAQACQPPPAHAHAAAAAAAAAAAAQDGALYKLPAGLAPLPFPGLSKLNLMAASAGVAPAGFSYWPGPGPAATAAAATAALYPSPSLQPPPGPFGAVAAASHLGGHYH
# Procedure, shortened: (§1)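 Pools were built from human transcription factors expressed in yeast as GST fusions, captured on glutathione beads and DNA-barcoded, along with a tag-only sample. Incubation with 200 nmole of a 16-mer random double-stranded DNA library lasted 30 min at room temperature in Tris/NaCl/DTT/glycerol buffer, and was followed by washing, 0.1% formaldehyde crosslinking, proximity ligation, PCR amplification and Illumina NextSeq500 sequencing. Binding signal is the quotient of each hexamer's read frequency for a factor and its frequency for the tag-only sample.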
# [2] = target: ETV5 (Homo sapiens, UniProt P41161 1-510); details: protein: recombinant; tags: N-terminal GST; dsDNA, one strand shown
# ETV5, sequence (P41161 whole entry): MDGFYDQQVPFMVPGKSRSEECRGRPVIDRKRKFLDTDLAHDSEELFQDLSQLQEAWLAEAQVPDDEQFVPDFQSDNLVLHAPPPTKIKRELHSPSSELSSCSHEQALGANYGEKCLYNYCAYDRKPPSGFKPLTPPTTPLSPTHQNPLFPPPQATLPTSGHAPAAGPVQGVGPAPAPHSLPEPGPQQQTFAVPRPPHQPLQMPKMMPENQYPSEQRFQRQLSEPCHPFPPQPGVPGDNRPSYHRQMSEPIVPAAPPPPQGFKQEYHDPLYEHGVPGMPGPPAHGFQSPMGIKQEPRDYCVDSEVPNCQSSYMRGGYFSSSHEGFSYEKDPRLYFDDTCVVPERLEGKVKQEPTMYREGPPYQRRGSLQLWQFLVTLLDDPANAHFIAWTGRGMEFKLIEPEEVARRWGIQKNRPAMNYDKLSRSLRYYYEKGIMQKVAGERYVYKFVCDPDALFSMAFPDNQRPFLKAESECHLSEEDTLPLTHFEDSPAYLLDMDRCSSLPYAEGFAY
# Procedure, shortened: as §1
# [3] = target: HSF1 (Homo sapiens, UniProt Q00613 1-529); details: protein: recombinant; tags: N-terminal GST; chain copies: 3; dsDNA, one strand shown
# HSF1, sequence (Q00613 whole entry): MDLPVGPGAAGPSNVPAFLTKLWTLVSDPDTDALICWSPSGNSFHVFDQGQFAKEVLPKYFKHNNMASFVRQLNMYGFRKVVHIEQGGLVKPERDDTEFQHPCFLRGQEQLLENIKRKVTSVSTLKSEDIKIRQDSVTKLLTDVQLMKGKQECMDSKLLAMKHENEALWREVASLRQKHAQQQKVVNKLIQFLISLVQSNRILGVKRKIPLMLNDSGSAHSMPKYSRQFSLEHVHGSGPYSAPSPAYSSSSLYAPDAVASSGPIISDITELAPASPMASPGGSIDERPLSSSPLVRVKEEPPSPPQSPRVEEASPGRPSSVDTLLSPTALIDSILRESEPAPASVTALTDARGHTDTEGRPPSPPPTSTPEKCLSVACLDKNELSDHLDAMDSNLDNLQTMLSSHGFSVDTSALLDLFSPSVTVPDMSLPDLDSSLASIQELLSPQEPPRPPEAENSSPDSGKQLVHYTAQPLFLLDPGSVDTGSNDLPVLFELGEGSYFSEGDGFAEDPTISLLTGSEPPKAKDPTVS
# Procedure, shortened: as §1
# [4] = target: T2, SPIC (Homo sapiens, UniProt Q8N5J4 1-248); details: protein: recombinant; tags: N-terminal GST; dsDNA, one strand shown
# T2 sequence: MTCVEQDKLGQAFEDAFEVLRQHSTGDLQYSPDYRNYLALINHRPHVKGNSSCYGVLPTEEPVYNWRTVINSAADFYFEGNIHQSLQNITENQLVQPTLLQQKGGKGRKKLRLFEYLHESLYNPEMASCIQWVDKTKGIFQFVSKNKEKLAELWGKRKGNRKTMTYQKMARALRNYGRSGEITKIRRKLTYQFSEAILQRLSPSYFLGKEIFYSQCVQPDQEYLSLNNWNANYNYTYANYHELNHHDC
# Procedure, shortened: as §1
# [5] = target: ELF4 (Homo sapiens, UniProt Q99607 1-663); details: protein: recombinant; tags: N-terminal GST; dsDNA, one strand shown
# ELF4, sequence (Q99607 whole entry): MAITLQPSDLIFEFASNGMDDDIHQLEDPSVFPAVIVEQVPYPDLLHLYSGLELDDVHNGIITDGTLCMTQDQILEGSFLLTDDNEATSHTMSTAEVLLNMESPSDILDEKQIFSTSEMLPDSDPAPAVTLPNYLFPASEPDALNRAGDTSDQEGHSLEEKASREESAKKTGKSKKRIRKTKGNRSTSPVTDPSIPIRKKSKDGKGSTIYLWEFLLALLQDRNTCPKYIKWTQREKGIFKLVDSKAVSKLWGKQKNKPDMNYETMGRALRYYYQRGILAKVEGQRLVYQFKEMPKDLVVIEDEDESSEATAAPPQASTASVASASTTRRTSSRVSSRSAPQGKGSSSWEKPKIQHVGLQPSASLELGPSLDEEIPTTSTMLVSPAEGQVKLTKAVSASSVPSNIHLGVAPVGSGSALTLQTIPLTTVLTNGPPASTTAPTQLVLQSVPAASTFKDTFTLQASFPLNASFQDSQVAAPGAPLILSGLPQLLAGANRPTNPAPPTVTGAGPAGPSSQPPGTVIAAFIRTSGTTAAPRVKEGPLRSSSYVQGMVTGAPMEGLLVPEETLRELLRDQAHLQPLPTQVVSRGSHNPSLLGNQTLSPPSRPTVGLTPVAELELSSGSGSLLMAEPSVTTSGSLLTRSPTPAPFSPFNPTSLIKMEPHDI
# Procedure, shortened: as §1
# [6] = target: T3, ELK4 (Homo sapiens, UniProt P28324-2 1-405); details: protein: recombinant; tags: N-terminal GST; dsDNA, one strand shown
# T3 sequence: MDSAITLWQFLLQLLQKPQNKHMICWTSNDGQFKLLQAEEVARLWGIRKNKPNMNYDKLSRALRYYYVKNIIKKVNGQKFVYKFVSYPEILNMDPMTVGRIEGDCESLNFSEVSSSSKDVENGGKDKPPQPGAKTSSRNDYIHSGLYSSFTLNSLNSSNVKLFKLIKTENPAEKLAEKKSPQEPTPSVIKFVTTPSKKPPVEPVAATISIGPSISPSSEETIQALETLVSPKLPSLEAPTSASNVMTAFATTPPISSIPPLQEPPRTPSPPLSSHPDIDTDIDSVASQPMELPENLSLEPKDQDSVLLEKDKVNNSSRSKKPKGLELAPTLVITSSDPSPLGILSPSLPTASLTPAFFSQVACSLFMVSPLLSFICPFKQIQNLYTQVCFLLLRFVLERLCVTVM
# Procedure, shortened: as §1
# [7] = target: T4, ETV2 (Homo sapiens, UniProt O00321 1-342); details: protein: recombinant; tags: N-terminal GST; dsDNA, one strand shown
# T4 sequence: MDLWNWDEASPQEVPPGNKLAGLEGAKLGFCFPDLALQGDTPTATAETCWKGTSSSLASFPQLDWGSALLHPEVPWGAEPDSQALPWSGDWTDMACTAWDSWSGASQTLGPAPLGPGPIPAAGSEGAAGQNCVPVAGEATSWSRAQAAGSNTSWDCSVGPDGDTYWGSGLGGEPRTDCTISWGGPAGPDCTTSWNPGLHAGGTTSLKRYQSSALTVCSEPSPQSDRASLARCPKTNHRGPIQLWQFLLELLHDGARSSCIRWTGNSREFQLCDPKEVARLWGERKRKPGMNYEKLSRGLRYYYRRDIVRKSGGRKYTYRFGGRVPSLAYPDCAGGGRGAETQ
# Procedure, shortened: as §1
# [8] = target: T5, ELF3 (Homo sapiens, UniProt P78545 1-371); details: protein: recombinant; tags: N-terminal GST; dsDNA, one strand shown
# T5 sequence: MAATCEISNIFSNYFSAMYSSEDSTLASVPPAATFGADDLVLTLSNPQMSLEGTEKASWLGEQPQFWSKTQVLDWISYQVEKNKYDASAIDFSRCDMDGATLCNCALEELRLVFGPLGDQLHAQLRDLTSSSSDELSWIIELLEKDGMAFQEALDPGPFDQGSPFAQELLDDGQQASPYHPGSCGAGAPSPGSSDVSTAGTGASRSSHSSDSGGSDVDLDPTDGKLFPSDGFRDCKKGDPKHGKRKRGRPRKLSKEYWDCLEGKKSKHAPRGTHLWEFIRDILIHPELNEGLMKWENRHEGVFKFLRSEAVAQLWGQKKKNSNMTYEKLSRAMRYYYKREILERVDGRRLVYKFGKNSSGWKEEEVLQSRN
# Procedure, shortened: as §1
# [9] = target: CRX (Homo sapiens, UniProt O43186 1-299); details: protein: recombinant; tags: N-terminal GST; dsDNA, one strand shown
# CRX, sequence (O43186 whole entry): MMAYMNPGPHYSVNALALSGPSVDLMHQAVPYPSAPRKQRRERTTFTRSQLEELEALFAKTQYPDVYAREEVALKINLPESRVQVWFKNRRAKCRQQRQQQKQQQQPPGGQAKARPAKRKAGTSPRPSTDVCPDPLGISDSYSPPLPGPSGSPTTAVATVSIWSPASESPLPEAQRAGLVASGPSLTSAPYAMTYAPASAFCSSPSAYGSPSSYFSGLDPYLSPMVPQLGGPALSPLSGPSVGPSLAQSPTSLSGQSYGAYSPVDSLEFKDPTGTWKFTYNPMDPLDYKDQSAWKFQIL
# Procedure, shortened: as §1
sequence,measurement,setting,value
CCTTCC,binding signal,[1],"2.78 fold enrichment (6-mer frequency, TF over GST control)"
same,binding signal,[2],"2.73 fold enrichment (6-mer frequency, TF over GST control)"
same,binding signal,[3],"1.81 fold enrichment (6-mer frequency, TF over GST control)"
same,binding signal,[4],"2.36 fold enrichment (6-mer frequency, TF over GST control)"
same,binding signal,[5],"2.5 fold enrichment (6-mer frequency, TF over GST control)"
same,binding signal,[6],"2.19 fold enrichment (6-mer frequency, TF over GST control)"
same,binding signal,[7],"2.51 fold enrichment (6-mer frequency, TF over GST control)"
same,binding signal,[8],"2.27 fold enrichment (6-mer frequency, TF over GST control)"
same,binding signal,[9],"1.26 fold enrichment (6-mer frequency, TF over GST control)"
